Compound activity deposited in PubChem by several laboratories.
Mot1-301 SUMO = SUMOylation pathway inhibition by Mot1-301 growth rescue | S. cerevisiae Mot1-301 growth rescue, ATP luminescence, 38.5C; percent above DMSO median, 100 means doubled | hit rate 1% among 320,000 | growth rescue, % at 18.8 µM | AID 2716;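 active means every valid replicate shows activation above 250% relative to neutral control wells; inactive means the rest, any valid replicate at or below 250%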;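 further: OY570 slx delta 5 strain wells were the positive control but not used for scaling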
PfM18AAP inh = blocks P. falciparum M18 aspartyl aminopeptidase; hit rate 1.2% among 290,000; recombinant PfM18AAP, H-Glu-NHMec fluorogenic cleavage; inhibition, % at 7.35 µM;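 active means inhibition above the campaign mean inhibition over all tested compounds plus 3 SD, cut at about 28% in these data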;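 further: 0% = plate median of test compound wells and 100% = 2 mM ZnCl2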
HIF act = HIF pathway transcriptional activation. hit rate 0.32% among 300,000. AID 1910. activation, % at 7.5 µM (by protocol). U2OS HRE-luciferase reporter, luminescence; normalized: DMSO 0%, desferrioxamine 100%;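 active means mean activation of at least 10% of the iron chelator positive control signal, with at least half of replicates also reaching 10%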
ALR inh = human ALR oxidase inhibition via reduced H2O2; purified ALR, DTT oxidation, H2O2 HRP-luminol luminescence; inhibition, % (concentration not given with the values); hit rate 3.8% among 290,000;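 active means mean replicate inhibition above about 79%, with every replicate also reaching it, limit read from the data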
Target sequence (P55789 whole entry, looked up): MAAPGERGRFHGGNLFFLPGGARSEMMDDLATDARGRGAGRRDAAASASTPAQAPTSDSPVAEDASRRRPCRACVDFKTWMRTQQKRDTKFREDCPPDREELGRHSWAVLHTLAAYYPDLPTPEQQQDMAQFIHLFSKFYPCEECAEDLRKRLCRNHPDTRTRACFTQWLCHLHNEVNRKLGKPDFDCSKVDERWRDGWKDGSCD
Yeast Mot1 SUMO = inhibits SUMO pathway, affecting Mot1-301 yeast growth; shares compounds with Mot1-301 SUMO; S. cerevisiae Mot1-301 galactose growth, ATP luminescence, 24 h; -100 = growth of slx-deleted rescue strain; growth activity, percent, % at 42 µM; 2,300 tested, under 10 active; AID 493004;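 active means Signal drops as the depositor expects, and the fitted half-maximal dose is no more than ten times the top valid tested dose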;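 further: more negative values mean stronger growth rescue toward the control strain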
An asterisk follows results filed as active; nt = not tested or not shown; + = active, no number. In the library only some 5.3% were active in any assay of this set; here they are far more common.

SMILES	Mot1-301 SUMO	PfM18AAP inh	HIF act	ALR inh	Yeast Mot1 SUMO
CCOCC(=O)Nc1c(C(=O)Nc2ccc3c(c2)OCCO3)oc2ccccc12	250.2	-4.0	2.4	5.1	nt
COc1cc2c(=O)n(CCC(=O)NCC3CCCO3)c(=O)n(CC(=O)Nc3ccccc3C)c2cc1OC (stereo not given)	444.2*	-2.0	0.7	-1.1	0.4
Cc1cc(O)c(/C=N/Nc2cccc(Cl)c2)c(=O)o1	416.0*	-0.9	-0.4	nt	-0.3
CCOc1cc(/C=N/NC(=O)C(=O)N/N=C/c2ccc(O)c(OCC)c2)ccc1O	767.7*	14.2	-13.9	11.5	-0.7
CN(CC(=O)Nc1sccc1C#N)Cc1ccccc1	486.6*	-0.8	nt	-3.3	0.0
O=C(N/N=C/c1cc(Br)cs1)c1ccccc1[N+](=O)[O-]	20.0	-4.0	0.0	-0.7	nt
N#CCN(N=Nc1ccccc1)c1ccccc1	616.8*	-1.6	0.7	-13.7	0.6
O=C(COC(=O)c1ccc(O)cc1)Nc1cccc(S(=O)(=O)NC2=NCCCCC2)c1	-10.0	-10.6	-0.2	-6.2	nt
NC(=O)c1sc2nc(-c3ccco3)ccc2c1N	-4.1	12.8	1.1	-13.8	nt
CCNCc1nc2cc(Cl)ccc2c(=O)[nH]1	830.7*	-7.8	-0.4	-1.4	0.1
CCC(Cc1ccccc1)NC(=O)C1CCN(c2nn3c(=O)cc(C)nc3s2)CC1 (stereo not given)	408.3*	-0.7	-0.2	nt	0.2
O=C(C1CCC(CNc2c(N3CCCCC3)c(=O)c2=O)CC1)N1CCN(C2CCCCC2)CC1 (stereo not given)	499.1*	-2.3	0.4	-6.1	0.6
Cn1c(N)c(C(=O)CSc2n[nH]c(-c3ccccc3)n2)c(=O)n(C)c1=O	-1.3	nt	nt	0.4	nt
CCCN(Cc1nnc(-c2ccccc2Cl)o1)C(=O)c1cccc(S(=O)(=O)N2CCOCC2)c1	0.7	1.1	-0.3	1.8	nt
Cc1ccc(/C=C/C(=O)c2ccc(O)cc2)cc1	185.2	4.2	1.4	10.7	nt
Cc1ccc(S(=O)(=O)N2CCOCC2)cc1C(=O)NCC1CCCCC1	-8.7	nt	nt	-4.0	nt
Cc1ccc(NC(=O)C2CCN(S(C)(=O)=O)CC2)cc1Cl	141.8	0.5	-2.5	-1.2	nt
O=C(CN(c1ccc(F)cc1)S(=O)(=O)c1ccccc1)N1CCOCC1	-7.1	-10.8	-0.3	-8.6	nt
O=C(CSc1ncn[nH]1)Nc1cccc(S(=O)(=O)N2CCCCCC2)c1	499.1*	24.1	-0.3	-4.1	0.0
COc1cccc(N2CCN(C3CCCC(C)C3)CC2)c1 (stereo not given)	676.0*	-1.0	0.4	9.2	0.3
COC(C[C@@H](O)[C@H](C)[C@@H](O)COCc1ccccc1)OC	nt	nt	0.0	nt	nt
CC1(C)CC(=O)C2=C(C1)Oc1ncn(CCO)c(=N)c1C2c1ccccc1 (stereo not given)	543.0*	-10.3	0.1	4.3	0.4
CCCCCN(C(=O)CCC(=O)OC(C)C(=O)c1ccc(Cl)cc1)c1c(N)n(CCCC)c(=O)[nH]c1=O (stereo not given)	3.2	nt	-0.3	-10.7	nt
CCOC(=O)/C(=N\Nc1cc(Cl)ccc1Cl)N1CC(C)OC(C)C1 (stereo not given)	122.8	-1.7	-0.6	-8.3	nt
COc1ccc(OC)c(NC(=O)C2CCN(C(=O)C3CC(=O)N(c4ccc(C)cc4)C3)CC2)c1 (stereo not given)	-8.5	-1.8	1.2	-20.3	nt
SMILES	Mot1-301 SUMO	PfM18AAP inh	HIF act	ALR inh	Yeast Mot1 SUMO
O=C(O)c1cccc(Nc2ncnc3sccc23)c1	-17.5	-7.9	0.4	-42.0	nt
Cc1ccc(S(=O)(=O)NN2C(=O)c3ccccc3NC2c2ccccc2F)cc1 (stereo not given)	428.8*	1.8	-0.4	-1.7	0.5
Cc1ccc(-c2nnc(SCC#N)n2N)cc1	+	2.6	-0.1	-6.1	0.4
O=C(NCc1ccccn1)C1Nc2ccc(C(F)(F)F)cc2C2C=CCC12 (stereo not given)	561.7*	nt	-1.2	0.2	1.1
Cc1cc(C)cc(N(CC(=O)Nc2cccc(C)n2)S(=O)(=O)c2c(C)noc2C)c1	528.0*	1.3	nt	-5.0	-0.7
COc1cc(/C=N/N2CCN(C3c4ccccc4-c4ccccc43)CC2)ccc1O	-6.0	-11.4	0.4	32.8	nt
CCCOC(=O)C1=C(C)NC2=C(C(=O)CC(C)(C)C2)C1c1ccc(N(C)C)cc1 (stereo not given)	15.1	4.7	-0.3	nt	nt
Cc1ccc(/C=C/C(=O)c2ccccc(=O)c2O)c(C)c1	-28.2	14.3	-2.2	37.5	nt
O=S(=O)(c1ccc(S(=O)(=O)N2CCCC2)cc1)N1CCCCC1	682.6*	-8.3	0.5	-10.8	-0.2
O=C(NCCc1c[nH]c2ccccc12)c1ccccc1	-2.5	1.4	1.1	nt	nt
COC(=O)CSc1ccc(S(=O)(=O)N2CCCCCC2)cc1[N+](=O)[O-]	519.9*	1.4	0.2	-9.1	0.7
O=C(N/N=C/c1cccc([N+](=O)[O-])c1)C1COc2ccccc2O1 (stereo not given)	678.2*	0.1	0.3	4.5	0.4
Cc1ccc(C)c(NC(NC(=O)c2ccccn2)C(Cl)(Cl)Cl)c1 (stereo not given)	981.8*	1.0	-0.5	3.4	0.1
O=C(COC(=O)c1cccc(Br)c1)Nc1ccc2[nH]c(=O)[nH]c2c1	510.1*	nt	-1.0	1.2	-0.1
COc1ccc(OC)c(NC(=O)CNC(=O)Cn2ccc3ccccc3c2=O)c1	503.4*	-5.9	-0.3	-10.4	0.1
COc1cc(OC)c(C(=O)OC(C)C(=O)NCc2ccc3c(c2)OCO3)cc1OC (stereo not given)	9.6	nt	nt	3.0	nt
O=C(NC1(Cc2ccc(O)cc2)CCCCC1)c1ccccc1	-3.7	2.6	0.4	nt	nt
O=C(NCCc1csc(-c2ccccc2)n1)c1ccco1	81.1	-4.9	0.3	-3.3	nt
Nc1nc(N)nc(-c2cc(F)ccc2O)n1	-3.8	nt	nt	-2.2	nt
Cc1c(NC(=O)C(C)Sc2nnc(-c3ccccc3)o2)c(=O)n(-c2ccccc2)n1C (stereo not given)	372.7*	-11.3	-38.9	0.8	0.3
CC(Oc1ccc(Cl)cc1Cl)C(=O)Nc1cccc(O)c1 (stereo not given)	16.5	-0.7	3.3	23.0	nt
CCc1ccc(-c2nc(CSCC(=O)NCc3ccco3)c(C)o2)cc1	nt	7.8	-3.0	nt	nt
CC(Sc1nc2ccccc2c(=O)n1CC1CCCO1)C(=O)Nc1ccc(S(N)(=O)=O)cc1 (stereo not given)	3.4	nt	0.2	-7.6	nt
CCC(C)(C)NC(=O)CN(Cc1ccccc1)C(=O)CCC(=O)Nc1nccs1	-12.4	0.5	0.2	nt	nt
O=C(C1CCC(=O)N(C2CC2)C1)N1CCC(Oc2ccccc2F)CC1 (stereo not given)	40.9	-9.6	0.3	23.1	nt
COc1ccccc1Nc1c([N+](=O)[O-])cc(C)cc1[N+](=O)[O-]	108.1	-1.0	-0.6	-0.5	nt
Cc1ccccc1NNC(N)=S	50.0	-53.3	-0.3	71.9	nt
COc1ccc(NS(=O)(=O)c2cc([N+](=O)[O-])ccc2N/N=C\c2c(C)[nH]c3ccccc23)cc1	146.6	-7.4	2.1	0.6	nt
COc1ccccc1OCC(=O)OCC(=O)NC1CCCCC1	-13.4	nt	nt	-4.6	nt
O=C(CCc1nc2sc3c(c2c(=O)[nH]1)CCCC3)N1CCN(c2ccccc2)CC1	772.0*	nt	-0.2	-11.2	0.5
